TLR9-MyD88 inh = inhibitors of human TLR9-MyD88 binding | 340,000 compounds, 0.21% hits | Q9NR96+Q99836 | CHO BLA complementation TLR9-MyD88, CCF4 FRET ratio | inhibition, % at 4.98 µM;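 active = inhibition above the mean over all tested compounds plus 3 SD, cut at about 21% in these data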;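 note: 0% = DMSO only wells and 100% = clavulanate BLA inhibitor control wells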
TLR4 MyD88 comp = blocks binding of human TLR4 to MyD88 | O00206+Q99836 | inhibition, % at 8.4 µM | 200,000 compounds, 0.18% hits | HeLa CL3-4 TLR4/MyD88 BLA complementation, FRET ratio; in the data active = inhibition above about 25%;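 note: 0% = vehicle and 100% = reference inhibitor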
Target sequence (O00206 whole entry, looked up): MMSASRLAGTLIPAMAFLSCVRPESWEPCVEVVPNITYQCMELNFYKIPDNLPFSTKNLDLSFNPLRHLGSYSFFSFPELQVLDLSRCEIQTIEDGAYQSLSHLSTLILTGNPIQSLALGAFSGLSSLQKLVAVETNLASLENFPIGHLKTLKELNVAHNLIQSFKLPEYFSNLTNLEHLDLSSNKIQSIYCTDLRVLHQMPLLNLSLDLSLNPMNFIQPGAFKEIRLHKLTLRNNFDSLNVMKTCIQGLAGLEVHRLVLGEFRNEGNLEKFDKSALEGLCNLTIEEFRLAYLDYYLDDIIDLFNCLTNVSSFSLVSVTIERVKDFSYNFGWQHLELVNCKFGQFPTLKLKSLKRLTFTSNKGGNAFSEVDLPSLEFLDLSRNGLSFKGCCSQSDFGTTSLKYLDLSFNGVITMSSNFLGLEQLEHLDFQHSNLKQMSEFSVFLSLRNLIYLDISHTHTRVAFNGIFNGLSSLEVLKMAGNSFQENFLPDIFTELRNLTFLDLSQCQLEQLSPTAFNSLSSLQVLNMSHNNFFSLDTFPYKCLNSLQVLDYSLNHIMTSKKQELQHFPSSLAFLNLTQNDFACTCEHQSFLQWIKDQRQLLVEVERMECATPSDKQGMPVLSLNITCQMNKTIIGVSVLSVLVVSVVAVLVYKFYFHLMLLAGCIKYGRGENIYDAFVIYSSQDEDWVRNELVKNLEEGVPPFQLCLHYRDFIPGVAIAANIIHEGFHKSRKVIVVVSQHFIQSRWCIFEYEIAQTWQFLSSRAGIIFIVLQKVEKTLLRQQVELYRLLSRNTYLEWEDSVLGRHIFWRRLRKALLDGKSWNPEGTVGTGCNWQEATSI
Target sequence (Q99836 whole entry, looked up): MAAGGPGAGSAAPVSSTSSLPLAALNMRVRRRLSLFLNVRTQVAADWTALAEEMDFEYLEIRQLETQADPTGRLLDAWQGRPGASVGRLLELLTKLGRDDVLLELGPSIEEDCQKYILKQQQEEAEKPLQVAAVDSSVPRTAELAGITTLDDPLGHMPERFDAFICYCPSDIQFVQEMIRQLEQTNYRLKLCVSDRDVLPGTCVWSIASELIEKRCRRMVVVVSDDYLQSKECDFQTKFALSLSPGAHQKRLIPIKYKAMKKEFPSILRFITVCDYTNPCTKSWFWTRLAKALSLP
ABHD5-PLIN5 inh = blocks binding of human ABHD5 to perilipin-5; Q00G26+Q8WTS1; Split G. princeps luciferase complementation, luminescence, 4 h; inhibition, % at 4 µM; 360,000 compounds, 0.78% hits; AID 602281;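 active = inhibition above the mean inhibition across every tested compound plus 3 SD, cut at about 22% in these data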;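 note: 0% = DMSO only wells and the 100% control is not disclosed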
PRMT1 inh = inhibitors of human PRMT1; recombinant PRMT1, activity-based probe fluorescence polarization; inhibition, % at 2.79 µM; 370,000 compounds, 1.3% hits;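 active = inhibition above about 21% made by adding two undisclosed values, limit read from the data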
NOD2 RIPK2 PPI = blocks binding of human NOD2 to RIPK2; O43353; CHO BLA complementation NOD2-RIPK2, CCF4 ratio; inhibition, % at 4.98 µM; 360,000 compounds, 0.38% hits; AID 624267; in the data active = inhibition above about 21%;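 note: 0% = vehicle only and 100% = reference blocker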
rCAG binder = binds r(CAG) RNA repeats. inhibition, % at 3 µM. 370,000 compounds, 1.3% hits. AID 651821. r(CAG) RNA repeat, TO-PRO-1 dye displacement fluorescence;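 active = inhibition above the plate cutoff, the mean of all test compounds on that plate plus 3 SD, cut at about 35% in these data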;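 note: 0% = DMSO alone and 100% = 100 µM mitoxantrone as full dye displacement; higher means more dye released from RNA so lower well fluorescence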
ABHD5 PLIN5 conf = confirmation of human ABHD5-PLIN5 interaction inhibitors; shares compounds with ABHD5-PLIN5 inh; biochemical ABHD5-PLIN5 interaction, luminescence; inhibition, % at 4 µM; 2,200 compounds, 67% hits; AID 651612; in the data active = inhibition above about 23%;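 note: 0% = DMSO vehicle wells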
HNF4 split-luc = HNF4 split-luciferase signal hit, counter-screen; shares compounds with ABHD5-PLIN5 inh; inhibition, % at 4 µM; 2,200 compounds, 77% hits; AID 651674; HNF4 dimerization, luminescence, biochemical;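 active = mean inhibition across replicate wells exceeding the computed hit threshold, cut at about 13% in these data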;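 note: light from luciferase halves that rejoin when HNF4 fusion proteins dimerize; 0% = DMSO only wells and the 100% control is not given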
* marks the source's active call; other numbers are inactive results. An excerpt weighted towards active compounds, which were near 3.3% of everything screened.

Screening CCCOc1ccccc1-n1sc2c(c1=S)-c1cc(OC)cc3c1N(C(=O)C3=O)C2(C)C returned TLR9-MyD88 inh 11, TLR4 MyD88 comp 12, ABHD5-PLIN5 inh 35*, PRMT1 inh 0, NOD2 RIPK2 PPI -5, rCAG binder 22, ABHD5 PLIN5 conf 78* and HNF4 split-luc 67*.
`COc1ccc2c(c1)[nH]c1c(=O)n(CCCn3ccnc3)cnc12` gave TLR9-MyD88 inh 1, TLR4 MyD88 comp 1, ABHD5-PLIN5 inh -4, PRMT1 inh 1, NOD2 RIPK2 PPI -5 and rCAG binder 3.
For C=C1C(=O)OC2CC1C(OC(C)=O)CC(C)=CCCC(C)=CCCC2(C)O (configuration not stated) the results were ABHD5-PLIN5 inh 61*, PRMT1 inh -2, NOD2 RIPK2 PPI 10, rCAG binder -5, ABHD5 PLIN5 conf 83* and HNF4 split-luc 66*.
Screening Cc1ccc(S(=O)(=O)N2[C@@H](c3cccc(Cl)c3)C(C(=O)O)=CC[C@H]2c2cccc(C)c2)cc1 returned TLR9-MyD88 inh -4, ABHD5-PLIN5 inh 9, PRMT1 inh 0, NOD2 RIPK2 PPI -9 and rCAG binder 10.
For Cc1ccc(OCC(=O)Nc2ccc(S(=O)(=O)Nc3onc(C)c3C)cc2)cc1 the results were TLR9-MyD88 inh 4, TLR4 MyD88 comp 1, ABHD5-PLIN5 inh 6, PRMT1 inh 1, NOD2 RIPK2 PPI -3 and rCAG binder 27.
Screening CCC(=O)NCCc1nc2cc(NC(=O)c3ccco3)ccc2n1C returned TLR9-MyD88 inh -4, ABHD5-PLIN5 inh 1, PRMT1 inh 1, NOD2 RIPK2 PPI -5 and rCAG binder 1.
For CN(C)CCN(Cc1ccco1)c1ccccn1 the results were TLR9-MyD88 inh -4, ABHD5-PLIN5 inh 46*, PRMT1 inh -5, NOD2 RIPK2 PPI -7, rCAG binder 0, ABHD5 PLIN5 conf 35* and HNF4 split-luc 0.
Screening CCC1(c2ccc(OC)cc2)NC(=O)N(CC(=O)c2ccc3c(c2)OCCO3)C1=O (configuration not stated) returned TLR9-MyD88 inh -11, ABHD5-PLIN5 inh 1, PRMT1 inh -1, NOD2 RIPK2 PPI 12 and rCAG binder 0.
Screening Cc1nc(CNC(=O)CC2C(=O)NCCN2Cc2cccc(Oc3ccccc3)c2)cs1 (configuration not stated) returned TLR9-MyD88 inh 7, TLR4 MyD88 comp -14, ABHD5-PLIN5 inh 7, PRMT1 inh 3, NOD2 RIPK2 PPI 4 and rCAG binder 6.
Screening COc1ccc(SC2=C[C@@]3(O)CC[C@@H](O)[C@@](Sc4ccc(OC)cc4)(C2=O)[C@H]3O)cc1 returned ABHD5-PLIN5 inh -6, PRMT1 inh 13, NOD2 RIPK2 PPI 4 and rCAG binder 7.
`COc1ccc(C2C(C#N)=C(N)Oc3c2ccc2cccnc32)cc1OC` (configuration not stated) gave TLR9-MyD88 inh -3, TLR4 MyD88 comp 10, ABHD5-PLIN5 inh -1, PRMT1 inh -3, NOD2 RIPK2 PPI 8 and rCAG binder 3.
`Cc1cccc(S(=O)(=O)Nc2nc3ccccc3nc2NCC2CCCO2)c1` (configuration not stated) gave TLR9-MyD88 inh -5, ABHD5-PLIN5 inh 12, PRMT1 inh -2, NOD2 RIPK2 PPI 4 and rCAG binder 21.
`O=C(COC(=O)c1ccc[nH]c1=O)NC1CCCc2ccccc21` (configuration not stated) gave TLR9-MyD88 inh -7, ABHD5-PLIN5 inh 6, PRMT1 inh 7, NOD2 RIPK2 PPI -14 and rCAG binder 0.
CCOC(=O)c1ccc(NC(=O)CSc2nc3c(c(=O)n2CC)SC(C)C3)cc1 (configuration not stated) was read as TLR9-MyD88 inh 2, TLR4 MyD88 comp 8, ABHD5-PLIN5 inh 81*, PRMT1 inh -1, NOD2 RIPK2 PPI -13, rCAG binder 2, ABHD5 PLIN5 conf 4 and HNF4 split-luc 8.
For CCOC(=O)C(=Cc1ccc(-n2cncn2)cc1)C(=O)OCC the results were TLR9-MyD88 inh -10, TLR4 MyD88 comp 17, ABHD5-PLIN5 inh 43*, PRMT1 inh 14, NOD2 RIPK2 PPI 7, rCAG binder -8, ABHD5 PLIN5 conf 81* and HNF4 split-luc 94*.
Oc1ccccc1-c1cc(-c2ccco2)[nH]n1 was read as TLR9-MyD88 inh -6, TLR4 MyD88 comp -9, ABHD5-PLIN5 inh 27*, PRMT1 inh 23*, NOD2 RIPK2 PPI -6, rCAG binder 24, ABHD5 PLIN5 conf 14 and HNF4 split-luc 14*.
Screening CCCC[n+]1c2ccccc2cc2ccccc21 returned TLR9-MyD88 inh -15, ABHD5-PLIN5 inh 87*, PRMT1 inh 4, NOD2 RIPK2 PPI -2, rCAG binder 4, ABHD5 PLIN5 conf 102* and HNF4 split-luc 100*.
O=C(CCCN1C(=O)S/C(=C/C=C/c2ccccc2)C1=O)Nc1ccc(C(=O)O)cc1 was read as TLR9-MyD88 inh 6, ABHD5-PLIN5 inh 28*, PRMT1 inh -1, NOD2 RIPK2 PPI -8, rCAG binder 31, ABHD5 PLIN5 conf 17 and HNF4 split-luc 12.
Screening COc1ccc(S(=O)(=O)N2CCCC2CNC(=O)C(=O)NCc2ccccc2Cl)cc1 (configuration not stated) returned TLR9-MyD88 inh -2, ABHD5-PLIN5 inh -9, PRMT1 inh 3, NOD2 RIPK2 PPI -8 and rCAG binder 0.
C[C@H](CO)N1C[C@H](C)[C@@H](CN(C)Cc2ccc(C(=O)Nc3ccccc3N)cc2)Oc2c(NC(=O)C3CCCCC3)cccc2C1=O was read as TLR9-MyD88 inh -7, ABHD5-PLIN5 inh 72*, PRMT1 inh 1, NOD2 RIPK2 PPI 2, rCAG binder -1, ABHD5 PLIN5 conf 1 and HNF4 split-luc 3.
For CC(C)c1cc(C(C)C)c(S(=O)(=O)N2CCC(C(=O)NCc3cccs3)CC2)c(C(C)C)c1 the results were PRMT1 inh 2 and rCAG binder 6.
Screening CC(CN1CCOCC1)OC(=O)c1cccc(Cl)c1 (configuration not stated) returned TLR9-MyD88 inh -5, ABHD5-PLIN5 inh 10, PRMT1 inh 2, NOD2 RIPK2 PPI 7 and rCAG binder -3.
COC(=O)C(Cc1c[nH]c2ccccc12)NC(=O)c1cccs1 (configuration not stated) was read as TLR9-MyD88 inh -8, ABHD5-PLIN5 inh -2, PRMT1 inh -1, NOD2 RIPK2 PPI -2 and rCAG binder -1.
`O=C(NCc1ccco1)c1nn2c(C(F)(F)F)cc(-c3cccs3)nc2c1Br` gave TLR9-MyD88 inh 11, TLR4 MyD88 comp 1, ABHD5-PLIN5 inh 26*, PRMT1 inh 13, NOD2 RIPK2 PPI 8, rCAG binder 7, ABHD5 PLIN5 conf 34* and HNF4 split-luc 62*.
C=C1C(=O)O[C@H]2[C@H]1[C@H](OC(=O)/C(C)=C\C)C[C@]1(CO1)[C@@H]1[C@H](OC(C)=O)C=C(C)[C@]21O was read as TLR9-MyD88 inh -4, ABHD5-PLIN5 inh 25*, PRMT1 inh -2, NOD2 RIPK2 PPI 6, rCAG binder 10, ABHD5 PLIN5 conf 46* and HNF4 split-luc 40*.
